About 2,800 (6%) of roughly 47,000 compounds were called active. For the sample, actives were picked, then their nearest neighbours and some compounds at random. Unmarked numbers belong to inactive results. Rule as the data show it: active = z-score above about 3 (passing the limit was not always enough); inactive = the rest.
target: Endoribonuclease Dicer (Homo sapiens) (UniProt Q9UPY3); assay: Dicer cleavage of pre-miR-21 blockers – biochemical, cat-ELCCA, chemiluminescence, primary screen (AID 1347074); conditions: cat-ELCCA pre-miR-21 Dicer processing, at 25 µM, active compounds read high;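 also: plate controls were vehicle for no effect and no enzyme for full effect; higher signal means more uncleaved substrate so more Dicer inhibition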
Sequence (Q9UPY3 whole entry, looked up): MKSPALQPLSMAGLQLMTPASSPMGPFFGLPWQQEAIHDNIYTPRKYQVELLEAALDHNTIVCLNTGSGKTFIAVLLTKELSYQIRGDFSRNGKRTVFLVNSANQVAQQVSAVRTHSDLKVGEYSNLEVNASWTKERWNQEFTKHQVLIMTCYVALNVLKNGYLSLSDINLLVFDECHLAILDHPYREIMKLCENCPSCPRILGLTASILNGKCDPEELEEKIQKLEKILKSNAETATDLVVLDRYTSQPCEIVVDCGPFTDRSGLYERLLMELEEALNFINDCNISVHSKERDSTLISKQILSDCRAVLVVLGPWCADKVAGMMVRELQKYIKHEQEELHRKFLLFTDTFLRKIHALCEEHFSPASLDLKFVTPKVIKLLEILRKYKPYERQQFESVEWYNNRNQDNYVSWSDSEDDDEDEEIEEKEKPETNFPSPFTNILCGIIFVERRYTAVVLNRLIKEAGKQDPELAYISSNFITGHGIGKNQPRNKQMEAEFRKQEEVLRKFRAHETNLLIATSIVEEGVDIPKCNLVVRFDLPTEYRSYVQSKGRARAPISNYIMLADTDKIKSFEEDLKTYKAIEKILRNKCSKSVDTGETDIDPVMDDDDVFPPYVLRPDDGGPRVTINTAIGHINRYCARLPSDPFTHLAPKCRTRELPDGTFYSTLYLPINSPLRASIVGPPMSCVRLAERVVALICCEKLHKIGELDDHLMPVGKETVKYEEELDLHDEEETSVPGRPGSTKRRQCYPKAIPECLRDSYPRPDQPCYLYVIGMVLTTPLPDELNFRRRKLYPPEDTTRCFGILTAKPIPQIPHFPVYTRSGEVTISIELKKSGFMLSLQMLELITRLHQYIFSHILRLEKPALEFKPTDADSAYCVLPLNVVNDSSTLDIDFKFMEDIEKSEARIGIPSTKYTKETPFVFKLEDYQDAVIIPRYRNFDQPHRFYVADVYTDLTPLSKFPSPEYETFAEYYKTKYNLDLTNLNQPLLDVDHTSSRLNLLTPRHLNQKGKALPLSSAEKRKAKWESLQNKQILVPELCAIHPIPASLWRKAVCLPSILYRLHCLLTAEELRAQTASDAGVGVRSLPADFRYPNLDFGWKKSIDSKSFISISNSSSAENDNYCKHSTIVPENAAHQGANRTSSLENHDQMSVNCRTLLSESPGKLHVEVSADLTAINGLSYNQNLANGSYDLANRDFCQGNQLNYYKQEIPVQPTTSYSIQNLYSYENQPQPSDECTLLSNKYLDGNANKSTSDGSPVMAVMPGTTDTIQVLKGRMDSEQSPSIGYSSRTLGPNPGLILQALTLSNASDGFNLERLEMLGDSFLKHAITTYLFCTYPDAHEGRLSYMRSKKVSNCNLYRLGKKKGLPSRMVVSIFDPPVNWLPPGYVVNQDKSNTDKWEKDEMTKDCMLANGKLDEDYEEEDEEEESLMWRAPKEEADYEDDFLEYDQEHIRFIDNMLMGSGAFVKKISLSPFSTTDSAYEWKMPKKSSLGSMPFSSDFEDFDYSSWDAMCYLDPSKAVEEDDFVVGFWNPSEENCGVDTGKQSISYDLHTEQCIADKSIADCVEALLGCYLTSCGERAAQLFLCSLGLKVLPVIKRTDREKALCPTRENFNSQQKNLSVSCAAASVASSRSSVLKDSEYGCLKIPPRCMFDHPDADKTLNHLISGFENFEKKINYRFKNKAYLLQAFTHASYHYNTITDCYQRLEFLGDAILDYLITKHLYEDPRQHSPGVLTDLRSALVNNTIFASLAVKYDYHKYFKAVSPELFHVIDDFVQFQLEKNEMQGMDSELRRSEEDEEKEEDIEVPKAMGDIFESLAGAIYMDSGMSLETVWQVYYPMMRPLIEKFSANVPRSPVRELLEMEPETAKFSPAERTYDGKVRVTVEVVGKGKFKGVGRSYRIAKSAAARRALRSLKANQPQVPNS

SMILES | z-score
COCCCNC(=S)Nc1ccc(C)cc1C | -0.42
Cc1cccn2cc(-c3cccc(S(=O)(=O)N4CCCCC4)c3)nc12 | 0.61
Cc1nc(-c2cc(C#N)c(SCCNS(=O)(=O)c3ccc(Cl)cc3Cl)nc2C)cs1 | -0.5
COc1ccc(OCC(O)CN2CCC(C)CC2)cc1 (configuration not stated) | -0.23
O=C(CSc1nc2c(c(C(F)(F)F)n1)CCc1ccccc1-2)N1CCOCC1 | 0.53
Cc1cc(C)c2c(n1)sc1c(=O)n(C)cnc12 | 1.74
O=C(Nc1cccc(F)c1)c1sc2ccccc2c1Cl | 4.06 (active)
CC(C)(C)c1cc2nc(-c3ccc4c(c3)CCC4)cc(C(F)(F)F)n2n1 | -1.01
O=C1NC(c2ccccc2)=N/C1=C/c1ccc(F)cc1 | 3.84 (active)
O=C1C=C(NNc2ccccc2)CCC1 | 3.26 (active)
CCc1ccc(C2c3c(oc4ccc(C)cc4c3=O)C(=O)N2c2nccs2)cc1 (configuration not stated) | 0.49
Cc1ccc(S(=O)(=O)Nc2cc(C)cc(C)c2)cc1 | 2.36
O=[N+]([O-])c1ccc(CSc2nc3cc(Cl)c(F)cc3[nH]2)cc1 | 0.13
C=CCOc1ccc(C(=O)N(Cc2ccc(OC)cc2)C2CCS(=O)(=O)C2)cc1 (configuration not stated) | 1.67
CC1=N/C(=C/c2ccccc2Cl)C(=O)O1 | 3.5 (active)
Cc1cc(C)c2c(c1)-c1cc(C)nn1C(c1ccc(O)cc1)N2 (configuration not stated) | 2.1
CCOC(=O)c1cc(Sc2ccccc2)cc(C(=O)OCC)n1 | -0.71
Cc1ccc(-n2nnnc2-c2cnc3ccccc3c2C)cc1 | -0.58
COc1cc(CN(Cc2ccccc2)C(=S)Nc2c(C)cccc2C)cc(OC)c1OC | 1.24
O=C(Nc1cc(Cl)cc(Cl)c1)Nc1cnccc1C(F)(F)F | 0.4
O=C(CSc1nc2ccccc2nc1N1CCCC1)NCc1cccs1 | 3.04 (active)
O=C(/C(=N\N=C\c1ccc2c(c1)OCO2)c1ccccc1)c1ccccc1 | -1.69
Nc1ccc(/C=C/c2nc3ccccc3[nH]2)cc1 | 4.8 (active)

SMILES | z-score
CC1(C)S[C@@H]2[C@H](NC(=O)COc3ccccc3)C(=O)N2C1C(=O)O (some centres not stated) (tested in a mixture with another compound) | -0.17
O=C(CN1C(=O)/C(=C/c2ccccc2Cl)N=C1c1ccccc1)c1ccccc1 | 0.22
Cc1oc(C(C)(C)C)cc1C(=O)Nc1ccc(SCc2cccc(Cl)c2F)cc1 | -1.58
Cc1c(C#N)c(NC(=O)c2ccc(Cl)cc2)n(CC2CC2)c1C | 0.46
c1ccc(CN2CCN(Cc3cn[nH]c3-c3ccccc3)CC2)cc1 | -2.57
COc1cc(C)c(Cl)cc1S(=O)(=O)n1ccnc1 | -0.35
CC(C(=O)N1CCCC1)N1c2cccc3cccc(c23)S1(=O)=O (configuration not stated) | -0.76
Oc1c(C(Nc2ccccn2)c2ccncc2)ccc2cccnc12 (configuration not stated) | 1.37
Nc1nc2c(c(=O)[nH]1)C(c1ccccc1F)CC(=O)N2 (configuration not stated) | -1.01
COc1ccccc1-c1coc2cc(OC(=O)c3ccccc3Cl)ccc2c1=O | 0.93
CCCc1nnc2n1Nc1nc3ccccc3nc1S2 | 0.21
COc1ccc2c(c1)CCc1sc(N)nc1-2 | -2.97
Cn1c(-c2ccccc2)cnc1NCc1c(F)cccc1Cl | 2.86
CC(=O)N1CCc2cc(NC(=S)Nc3ccccc3Cl)ccc21 | 0.03
Cc1nc2cc(NCc3ccccn3)ccc2n1C | 3.02 (active)
c1ccc(-c2oc3ncn4nc(-c5ccccn5)nc4c3c2-c2ccccc2)cc1 | -0.36
COc1ccc(-c2cc(C(F)(F)F)nc(SCC(=O)NC3CC3)n2)cc1OC | -0.37
O=[N+]([O-])c1ccc(Sc2ccc(Cl)cc2)nc1 | -0.03
COC(=O)/C=C(\Nc1ccccc1Oc1ccc(Cl)cc1Cl)C(=O)OC | 2.01
CCCNC(=O)NNC(=O)Cn1nnc(N2CCOCC2)n1 | 11.9
CC1=C(C(=O)OCCc2ccccc2)C(c2cccs2)C2=C(CCCC2=O)N1 (configuration not stated) | 0.14
CN1CCc2c(sc3c2C(=O)NC(c2ccc(Br)cc2)N3)C1 (configuration not stated) | -0.13
CCOC(=O)C(Nc1cccc(Cl)c1)C(=O)OCC | -1.26

SMILES | z-score
O=C(CSc1nc2ccccc2nc1N1CCCC1)N1CCN(c2ccccc2)CC1 | 1.57
CC1(C)N=C(N)N=C(N)N1c1cc(Cl)c(Cl)cc1Cl | -0.47
O=C(O)C1C2C=CC(C2)C1C(=O)N1CCN(CCO)CC1 (configuration not stated) | 3.56 (active)
CCOC(=O)c1c(N/N=C\c2ccccc2O)n[nH]c1C | 1.01
CC1=CC(C)(C)N(S(=O)(=O)c2ccc(C)cc2)c2cc3c(cc21)OCO3 | 3.26 (active)
O=C(O)c1ccc(NS(=O)(=O)c2cccc3nsnc23)cc1 | 1.86
NC(=S)NNC(=O)c1cccc(C(F)(F)F)c1 | 33.4 (active)
COc1cccc(-n2[nH]nnc2=S)c1 | 1.1
COc1ccc(-c2cc(C(F)(F)F)nc(SCC(=O)NC3CCCC3)n2)cc1OC | 1.64
CC(C)(C)n1cnnc1Sc1ccc([N+](=O)[O-])cn1 | 2.43
CCC(CC)NC(=O)C1c2ccccc2Oc2ccccc21 | 6.16 (active)
COc1ccc(-c2n[nH]c(=S)n2-c2ccc(Cl)cc2C)cc1 | -1.05
CC1=CC(C)(C)N(C(=O)NC2CCCCC2)c2ccc(C)cc21 | -5.39
COc1csc2nc(C)cc(C)c12 | 2.93
CC1=C(C(=O)OCc2ccccc2)C(c2ccc(O)cc2)C2=C(CCCC2=O)N1 (configuration not stated) | 0.01
COc1ccc(Cc2nc3c4c5c(sc4ncn3n2)CCCC5)cc1OC | 0.1
CC1=C(C(=O)OCc2ccccc2)C(c2ccc3c(c2)OCO3)C2=C(CC(c3cccs3)CC2=O)N1 (configuration not stated) | 3.65 (active)
O=C1CC(=O)CC(c2cccc(Cl)c2)C1 | -0.3
CC(C)Cn1c(C2CC(=O)N(c3ccccc3)C2)nc2ccccc21 (configuration not stated) | 5.98 (active)
CCOC(=O)c1sc(SC)c(-c2ccccc2)c1N | 11.5 (active)
Cc1ccc(-n2c(C)nc3sc4c(c3c2=O)CCC(C)C4)cc1 (configuration not stated) | -0.76

Reference: PubChem BioAssay AID1347074 (Center for Chemical Genomics, University of Michigan, 2019)
